# Measurements from PubChem BioAssay AID2284073 (EPA ToxCast).
# Calls of active or inactive are those of the source. Rule for the calls: active = hit-call score of the fitted dose curve at least 0.9, where 1 is the maximum; inactive = score below 0.9.
# Biological target: human (CYP19A1), CYP19A1 (gene 1588) (UniProt P11511)
# Assay: ERF_TW_ENZ_hCYP19A1: Eurofins (ERF) Enzymatic CYP450 LeadHunter Assay for human (CYP19A1)
# Description: ERF_TW_ENZ_hCYP19A1 is a biochemical, single-readout assay that uses extracted gene-proteins in a cell-free assay. Measurements were taken 0.75 hour after chemical dosing in a 96-well plate. See CYP19A1 Human CYP450 Enzymatic Assay, Panlabs.ERF_TW_ENZ_hCYP19A1 is an assay component calculated from the ERF_TW_ENZ_hCYP19A1 assay. It is designed to measure enzyme activity using a type of enzyme reporter as detected by fluorescence intensity with spectrophotometry technology.Data from the assay component ERF_TW_ENZ_hCYP19A1 was analyzed at the assay endpoint, ERF_TW_ENZ_hCYP19A1, in the positive analysis fitting direction relative to DMSO as the negative control and baseline of activity. Using a type of enzyme reporter, loss-of-signal activity can be used to understand changes in enzymatic activity as they relate to gene CYP19A1. To generalize the intended target to other relatable targets, this assay endpoint is annotated to the cyp intended target family, where the subfamily is steroidogenesis-related.
# Human recombinant CYP450 19 plus P450 reductase, expressed in baculovirus infected insect BTI-TN-5B1-4 cells is used. Test compound and/or vehicle is preincubated with 4 nM enzyme in phosphate buffer pH 7.4 for 15 minutes at 37C. […] Determination of the amount of dibenzylfluorescein remaining is read spectrofluorimetrically. […]
# human (CYP19A1), CYP19A1 (gene 1588), sequence (P11511 whole entry, looked up): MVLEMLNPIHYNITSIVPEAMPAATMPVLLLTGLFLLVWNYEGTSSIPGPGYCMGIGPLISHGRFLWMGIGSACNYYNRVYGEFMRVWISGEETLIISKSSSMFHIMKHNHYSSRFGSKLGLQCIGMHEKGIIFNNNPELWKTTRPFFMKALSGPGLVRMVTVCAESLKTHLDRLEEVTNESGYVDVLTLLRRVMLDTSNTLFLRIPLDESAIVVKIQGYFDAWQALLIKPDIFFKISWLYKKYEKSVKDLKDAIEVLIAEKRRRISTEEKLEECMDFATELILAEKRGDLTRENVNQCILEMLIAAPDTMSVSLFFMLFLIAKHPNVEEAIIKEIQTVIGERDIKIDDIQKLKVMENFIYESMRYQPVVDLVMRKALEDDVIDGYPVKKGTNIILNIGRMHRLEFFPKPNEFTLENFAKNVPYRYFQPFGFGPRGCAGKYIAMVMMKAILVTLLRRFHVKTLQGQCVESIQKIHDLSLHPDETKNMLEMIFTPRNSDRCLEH
row,Compound,AC50
1,COc1cc(CCC(=O)CC(=O)CCc2ccc(O)c(OC)c2)ccc1O,5.05 µM (active)
